Screens from PubChem BioAssay.
TRPM1 prom inh: inhibitors of MITF-dependent TRPM1 promoter reporter, primary screen, cell-based, SK-MEL-5, single point, luciferase | inhibition, % at 12.5 µM | SK-MEL-5 TRPM1 promoter luciferase, 24 h | 330,000 compounds, 0.83% hits | AID 488899, 2010;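 active = mean inhibition across replicates of 60% or more, whatever share of single replicates reaches that level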
CHOP inhibitor: inhibitors of CHOP promoter induction, primary screen, cell-based, unfolded protein response, luciferase reporter | inhibition, % at 10 µM | 220,000 compounds, 3.8% hits | CHO-K1 CHOP-promoter luciferase, tunicamycin-induced, 15-18 h | AID 2732, 2010;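 active = compounds that reduced the stress-induced luciferase reporter signal by more than about 70% of percent inhibition, limit read from the data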
Peg3 prom inh: Peg3 promoter-driven luciferase inhibitors, primary screen, cell-based, HeLa, luciferase luminescence; inhibition, % at 20 µM; AID 588405, 2011; 360,000 compounds, 1.7% hits; HeLa PEG-Prom luciferase reporter, overnight;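 active = inhibition of at least 50% at 20 µM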
HIF-2a inh: HIF-2a reporter inhibitors, primary screen, luminescence, 786-0 RCC cells; 786-0 RCC cells HIF-2a reporter, luciferase luminescence, overnight; 360,000 compounds, 0.72% hits; AID 624352, 2012; inhibition, % at 18.8 µM;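 active = inhibition of the luminescence signal of 40% or more relative to plate controls, in a single-dose primary screen at 18.75 µM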
CF NFkB block: inhibitors of PAF-induced NF-kB signaling, primary screen, cell-based, GFP fluorescence, uHTS. KKLEB NF-kB-GFP reporter, GFP fluorescence overnight. inhibition, % at 5 µM. 360,000 compounds, 0.86% hits;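 active = at least 50% inhibition at 5 µM, scaled per plate between neutral and stimulator controls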;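 note: PAF is a Pseudomonas aeruginosa culture filtrate used as stimulus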
KKLEB cytotox: cytotoxicity in KKLEB CF airway cells, primary screen, cytotoxicity control for CF NF-kB inhibitor project, cell-based, uHTS, fluorescence assay plates; KKLEB CF airway cells viability, ATPlite luminescence, overnight; stronger effect = lower value; cells stimulated with P. aeruginosa culture filtrate; activity change (cytotoxicity), % at 5 µM; 360,000 compounds, 0.36% hits;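 active = corrected activity change at or below -50% at 5 µM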
Mdm2-MdmX confirm: retested Mdm2-MdmX interaction blockers, confirmation, cell-based, luminescence, single concentration, set 2; shares compounds with HIF-2a inh; inhibition, % at 8 µM; SaOS-2 split-luciferase Mdm2/MdmX complementation; 740 compounds, 99% hits;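 active = mean inhibition of the luminescence signal across two replicates at or above 26 percent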
Target sequence (O15151 whole entry, looked up): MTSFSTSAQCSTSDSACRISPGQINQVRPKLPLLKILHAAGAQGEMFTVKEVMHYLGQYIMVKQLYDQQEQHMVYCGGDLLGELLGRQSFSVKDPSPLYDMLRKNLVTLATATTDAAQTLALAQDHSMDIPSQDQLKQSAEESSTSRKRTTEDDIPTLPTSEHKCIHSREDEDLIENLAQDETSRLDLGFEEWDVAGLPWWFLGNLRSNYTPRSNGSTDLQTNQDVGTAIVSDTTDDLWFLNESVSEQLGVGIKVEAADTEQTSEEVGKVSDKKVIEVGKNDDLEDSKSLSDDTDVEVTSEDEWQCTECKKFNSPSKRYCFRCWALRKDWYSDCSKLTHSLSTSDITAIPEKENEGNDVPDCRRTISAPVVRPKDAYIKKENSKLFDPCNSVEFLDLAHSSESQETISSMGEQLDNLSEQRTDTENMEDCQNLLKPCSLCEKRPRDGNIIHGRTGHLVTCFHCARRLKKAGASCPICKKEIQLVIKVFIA
Target sequence (Q00987 whole entry, looked up): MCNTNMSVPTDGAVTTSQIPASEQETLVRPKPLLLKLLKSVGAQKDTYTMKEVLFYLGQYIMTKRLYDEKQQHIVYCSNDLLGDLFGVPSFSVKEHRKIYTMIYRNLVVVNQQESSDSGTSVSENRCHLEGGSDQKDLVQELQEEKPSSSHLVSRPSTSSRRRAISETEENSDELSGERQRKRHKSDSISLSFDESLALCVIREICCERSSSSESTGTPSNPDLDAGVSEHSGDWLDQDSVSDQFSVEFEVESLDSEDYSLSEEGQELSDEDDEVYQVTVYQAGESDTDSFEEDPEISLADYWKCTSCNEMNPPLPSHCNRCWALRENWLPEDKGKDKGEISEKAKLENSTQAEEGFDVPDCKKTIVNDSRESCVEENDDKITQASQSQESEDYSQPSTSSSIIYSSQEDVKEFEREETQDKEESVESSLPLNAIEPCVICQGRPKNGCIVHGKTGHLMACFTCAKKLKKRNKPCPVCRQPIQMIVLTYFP
HIF-2a conf: HIF-2a reporter inhibitor retest, confirmation, luminescence, 786-0 RCC cells; 1,800 compounds, 56% hits; inhibition, % at 18.8 µM; AID 651580, 2012; shares compounds with HIF-2a inh; HIF-2a luciferase reporter luminescence, overnight;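 active = mean inhibition across four replicates of at least 40 percent at the single tested concentration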
HIF-1a cs: HIF-1a luciferase reporter signal reduction – MiaPaCa-2 cells, single concentration, counter-screen for HIF-2a inhibitor project, confirmation | shares compounds with HIF-2a inh | AID 651589, 2012 | inhibition, % at 18.8 µM | MiaPaCa-2 HIF-1a luciferase reporter, desferoxamine, overnight | 1,800 compounds, 72% hits;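 active = mean inhibition of the reporter signal across four replicates at the single tested dose of 50% or more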
Each line names hits and unclear results; the compound was inactive in the other large screens (follow-up assays come after a bar, where shown). A selection: hits, their analogues and other compounds. The true share with any hit is near 4.3%.

O=c1[nH]c2ccccc2n1C1CCN(C(CCc2ccccc2)c2nnnn2Cc2ccccc2)CC1 (stereo unspecified)	Peg3 prom inh 97, HIF-2a inh 67, CF NFkB block 84, KKLEB cytotox -82 (no result: TRPM1 prom inh, CHOP inhibitor) | HIF-2a conf inactive | HIF-1a cs 105
Oc1c(Cl)cc(Cl)cc1CN1CCN(Cc2ccccc2)CC1	none
C=C1C(=O)[C@@]23C[C@H]4[C@@H]5[C@@]6(C)CCC[C@@]57[C@@H]2[C@@H](O)[C@@H]1C[C@H]3[C@H]7N4C6	Peg3 prom inh 93, HIF-2a inh 69, CF NFkB block 74 (no result: TRPM1 prom inh, CHOP inhibitor) | Mdm2-MdmX confirm 101
NC(Cn1oc(=O)[nH]c1=O)C(=O)O (stereo unspecified)	none (no result: TRPM1 prom inh, Peg3 prom inh, HIF-2a inh, CF NFkB block, KKLEB cytotox)
C[C@H]1CCC/C=C/C2C[C@H](O)CC2[C@H](O)/C=C/C(=O)O1 (stereo partly specified)	TRPM1 prom inh 80, Peg3 prom inh 55, HIF-2a inh 68, CF NFkB block 81 (no result: CHOP inhibitor) | Mdm2-MdmX confirm 103
CCOC(=O)[C@]12Cc3ccc(C)cc3[C@H]1N(C1CCCCC1)C(=O)c1ccccc12	HIF-2a inh 81 (no result: TRPM1 prom inh, CHOP inhibitor, Peg3 prom inh, CF NFkB block, KKLEB cytotox) | HIF-2a conf 96 | HIF-1a cs 98
COC(=O)C1=C(c2c(C)noc2C)C[C@@H]2CC[C@H]1N2C(=O)NCC1CC1	none (no result: CHOP inhibitor)
C#CC1(O)CCC2C3CCC4=C/C(=N/OCC(=O)NCC(=O)NC(C(=O)O)C(C)C)CC[C@]4(C)C3CC[C@@]21C (stereo partly specified)	none (no result: TRPM1 prom inh, CHOP inhibitor)
COc1ccc(/C=C/C(=O)c2c(O)n(CCC3=CCCCC3)c(=O)[nH]c2=O)cc1	CHOP inhibitor 81, HIF-2a inh 53 | HIF-2a conf inactive | HIF-1a cs 65
CCCCCn1c(=O)c(C(=O)Nc2cc(C)ccn2)c(O)c2ccccc21	none (no result: CHOP inhibitor)
CC1CCC/C=C/C2CC(O)CC2C(O)/C=C/C(=O)O1 (stereo unspecified)	TRPM1 prom inh 85, Peg3 prom inh 60, HIF-2a inh 46, CF NFkB block 79, KKLEB cytotox -60 | Mdm2-MdmX confirm 103 | HIF-2a conf inactive | HIF-1a cs 78
CCC(C)(O)C(=O)OC1C(=O)OC2CC3C(C)=CC(O)C(O)C3(C)C3C4(O)OCC23C1C(C)C4O (stereo unspecified)	Peg3 prom inh 95, HIF-2a inh 46 (no result: TRPM1 prom inh, CHOP inhibitor) | HIF-2a conf 45 | HIF-1a cs 102
CCOC(=O)[C@]12Cc3c(cc(OC)c(OC)c3OC)[C@H]1N(C1CCCCC1)C(=O)c1ccccc12	HIF-2a inh 76 (no result: TRPM1 prom inh, CHOP inhibitor, Peg3 prom inh, CF NFkB block, KKLEB cytotox) | HIF-2a conf 90 | HIF-1a cs 105
CN(C)c1ccc(C=C2C(=O)NC(=O)NC2=O)cc1	none (no result: CHOP inhibitor)
NC(CCCCCP(=O)(O)O)C(=O)O (stereo unspecified)	none (no result: TRPM1 prom inh, Peg3 prom inh, HIF-2a inh, CF NFkB block, KKLEB cytotox)
O=C(c1cc(=O)[nH]c2ccc(Br)cc12)N1CCC2(CC1)OCCO2	none
CCCCCCn1c(=O)c(C(=O)Nc2nnc(C)s2)c(O)c2ccccc21	none (no result: TRPM1 prom inh, Peg3 prom inh, HIF-2a inh, CF NFkB block, KKLEB cytotox)
CC(C)(C)n1cccc1/C=C1\C(=O)NC(=O)N(c2ccccc2)C1=O	none
CCCCCN1C(=O)c2cc(OC)ccc2[C@@]2(C(=O)OCC)Cc3cc(OC)ccc3[C@@H]12	HIF-2a inh 81 (no result: TRPM1 prom inh, CHOP inhibitor, Peg3 prom inh, CF NFkB block, KKLEB cytotox) | HIF-2a conf 92 | HIF-1a cs 106
CNCCc1nc(N)n[nH]1	none
CCOC(=O)[C@]12Cc3cc(C)ccc3[C@H]1N(C1CCCCC1)C(=O)c1ccccc12	HIF-2a inh 88 (no result: TRPM1 prom inh, CHOP inhibitor, Peg3 prom inh, CF NFkB block, KKLEB cytotox) | HIF-2a conf 97 | HIF-1a cs 106
CCOC(=O)[C@]12Cc3ccc(C)cc3[C@H]1N(C1CCCCC1)C(=O)c1cc(OC)ccc12	HIF-2a inh 95 (no result: TRPM1 prom inh, CHOP inhibitor, Peg3 prom inh, CF NFkB block, KKLEB cytotox) | HIF-2a conf 99 | HIF-1a cs 106
C=C1C(=O)OC2CC(C)C3C=CC(=O)C3(C)C(O)C12 (stereo unspecified)	TRPM1 prom inh 100, Peg3 prom inh 106, HIF-2a inh 86, CF NFkB block 96, KKLEB cytotox -62 (no result: CHOP inhibitor) | HIF-2a conf 94 | HIF-1a cs 100
NC(=O)c1c(NC(=O)c2ccc(S(=O)(=O)N(CCCl)CCCl)cc2)sc2c1CCCCC2	none
